{"source": "PubChem BioAssay", "note": "Unmarked numbers belong to inactive results. No rule for the calls is given here.", "data": [{"target": "Pantothenate synthetase (Mycobacterium tuberculosis (strain ATCC 25618 / H37Rv)) (UniProt P9WIL5)", "sequence (P9WIL5 whole entry, looked up)": "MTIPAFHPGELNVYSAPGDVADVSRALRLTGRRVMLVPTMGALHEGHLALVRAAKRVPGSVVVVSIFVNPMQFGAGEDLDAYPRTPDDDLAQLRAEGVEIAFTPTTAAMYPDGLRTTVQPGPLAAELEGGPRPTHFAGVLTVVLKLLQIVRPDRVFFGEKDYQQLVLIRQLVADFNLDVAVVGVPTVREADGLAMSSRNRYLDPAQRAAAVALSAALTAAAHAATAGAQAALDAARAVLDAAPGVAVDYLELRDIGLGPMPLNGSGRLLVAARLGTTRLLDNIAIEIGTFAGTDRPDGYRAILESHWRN", "experiment": "Coupled enzyme confirmation of inhibitors against recombinant Mtb PanC (AID 375);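 also: 0% = full reaction with vehicle and 100% = no enzyme background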", "details": "coupled enzyme assay; at 10 µM, hits give high values", "units": {"inhibition": "%"}, "values": [{"smiles": "COc1cc(S(=O)(=O)NC2CCCCC2)ccc1Cl", "inhibition": 1}, {"smiles": "CC(O)c1nc2ccccc2n1C1CCCCC1", "note": "(stereo not given)", "inhibition": 0}, {"smiles": "O=C(CSc1nnc(-c2ccc(Br)o2)n1Cc1ccccc1)c1ccccc1F", "inhibition": 2}, {"smiles": "COCCn1nnnc1C(c1cc2cc(C)cc(C)c2[nH]c1=O)N1CCN(c2ccccc2F)CC1", "note": "(stereo not given)", "inhibition": 2}, {"smiles": "O=C(CCC(=O)N1CCN(S(=O)(=O)c2ccccc2)CC1)c1cccs1", "inhibition": 9}, {"smiles": "COc1ccc(Cl)cc1S(=O)(=O)n1cnc2ccccc21", "inhibition": 1}, {"smiles": "Cc1ccc(-c2cc(C(=O)O)n[nH]2)o1", "inhibition": 0}, {"smiles": "COc1ccc(OC)c(NC(=O)C23CCC(C)(C(=O)C2)C3(C)C)c1", "note": "(stereo not given)", "inhibition": 3}, {"smiles": "CCOc1ccc(C(=O)N(CN2CCCC2=O)c2ccc(C)cc2)cc1", "inhibition": 0}, {"smiles": "CCn1c(SCC(=O)c2ccc(OC)cc2)nnc1C(C)NC(=O)c1ccc(OC)cc1", "note": "(stereo not given)", "inhibition": 3}, {"smiles": "CC(C)CCNC(=O)C(C)N(Cc1ccc(F)cc1)C(=O)c1ccc(CN2CCCCC2)o1", "note": "(stereo not given)", "inhibition": 1}, {"smiles": "O=C1CCc2nc3sc4c(c3c(=O)n2N1)CCCC4", "inhibition": 0}, {"smiles": "O=C(CCS(=O)(=O)c1cccc2nonc12)Nc1cccc2c1CCCC2", "inhibition": 1}, {"smiles": "CCOC(=O)c1cnn(-c2ncnc3c2cnn3Cc2ccccc2)c1N", "inhibition": 5}, {"smiles": "c1cn2cc(CSC3CCCCC3)nc2s1", "inhibition": 2}, {"smiles": "COc1ccc(-n2cc(-c3ccccc3)c3c(N4CCN(CCO)CC4)ncnc32)cc1", "inhibition": 0}, {"smiles": "Nc1ccc(S(=O)(=O)c2ccc(N)cc2)cc1", "inhibition": 0}, {"smiles": "Cc1nc2ccccc2c(=O)n1NC(=O)c1ccc(F)cc1Cl", "inhibition": 5}, {"smiles": "COC(=O)Cn1c(C)nc2c(sc3nc(C)cc(C)c32)c1=O", "inhibition": 3}, {"smiles": "c1ccc(-n2ncc3c(NCc4cccs4)ncnc32)cc1", "inhibition": 0}, {"smiles": "O=C(O)Cn1cc2c(n1)CCCC2", "inhibition": 0}, {"smiles": "COc1ccc(C2C(C(=O)c3sc(C)nc3C)=C(O)C(=O)N2CCN(C)C)cc1OC", "note": "(stereo not given)", "inhibition": 0}, {"smiles": "Cc1ccc2[nH]c(=O)c(CN(CCc3ccccc3)Cc3nnnn3CC3CCCO3)cc2c1", "note": "(stereo not given)", "inhibition": 2}, {"smiles": "Cc1cc(C)n2nc(SCC(=O)N(C)c3ccccc3)nc2n1", "inhibition": 1}, {"smiles": "O=C(NCc1ccco1)C(c1ccco1)N(C(=O)Cn1nnc2ccccc21)c1ccc2c(c1)CCC2", "note": "(stereo not given)", "inhibition": 0}, {"smiles": "O=C(CN1CCN(Cc2ccc3c(c2)OCO3)CC1)Nc1ccc2c(c1)OCCO2", "inhibition": 0}, {"smiles": "Cc1ccc(CCNC(=O)C2CCN(S(=O)(=O)c3cccc4nsnc34)CC2)cc1", "inhibition": 6}, {"smiles": "CC(=O)c1nnn(-c2nc(N3CCCC3)nc(N(c3ccccc3)c3ccccc3)n2)c1C", "inhibition": 0}, {"smiles": "O=C1c2ccccc2C(=O)N1C/C=C/c1ccccc1", "inhibition": 2}, {"smiles": "NC(=O)c1c(NC(=O)CSc2nnc(-c3ccco3)n2-c2ccccc2)sc2c1CCC2", "inhibition": 0}, {"smiles": "Cc1cccc2cc(CN(Cc3nnnn3Cc3ccccc3)C3CCCC3)c(=O)[nH]c12", "inhibition": 0}, {"smiles": "COc1ccccc1N=Cc1nc(-c2ccccc2)oc1OC(C)=O", "inhibition": 0}, {"smiles": "Clc1ccc(Cl)c(-c2nn3c(Cn4cnc5ccccc54)nnc3s2)c1", "inhibition": 0}, {"smiles": "CCCCc1ccc(NC(=O)N[C@H](C(=O)O)C(C)C)cc1", "inhibition": 1}, {"smiles": "Cn1nnnc1SCC(=O)Nc1ccccc1C(=O)NCc1ccccc1", "inhibition": 0}, {"smiles": "CCOC(=O)N1CCN(C(=O)C2CC(=O)N(Cc3ccc(OC)cc3)C2)CC1", "note": "(stereo not given)", "inhibition": 3}, {"smiles": "C=CCSc1nc(N)c2c(C)c(C)sc2n1", "inhibition": 0}, {"smiles": "COc1ccc(OC)c(NC(=O)c2nnn(Cc3ccc(Br)cc3F)c2N)c1", "inhibition": 0}, {"smiles": "COC(=O)c1[nH]c(C)c(/C(O)=C2\\C(=O)C(=O)N(CCCN3CCOCC3)C2c2ccccn2)c1C", "note": "(stereo not given)", "inhibition": 8}, {"smiles": "CC(=O)c1ccc(-c2nc3ccccc3n2C)o1", "inhibition": 0}]}]}
